Data published in the supplement of paper PMC11732987, “Enantioselective OTUD7B fragment discovery through chemoproteomics screening and high-throughput optimisation” (Communications Chemistry, 2025).
Values without a mark were called inactive.

Columns and labels:
Test in all cases: log2 ratio of Biotin-Ahx-Ub-VS probe labelling (fragment/DMSO); higher = less target engagement (more negative = stronger competition), active = hit call of the paper (q ≤ 0.05, log2 ratio ≤ -1)
Conditions in all cases: compound concentration: 200 uM; treatment time: 3 h
[1] = target: T1, USP42 (UniProt Q9H9J4)
T1 sequence (whole entry): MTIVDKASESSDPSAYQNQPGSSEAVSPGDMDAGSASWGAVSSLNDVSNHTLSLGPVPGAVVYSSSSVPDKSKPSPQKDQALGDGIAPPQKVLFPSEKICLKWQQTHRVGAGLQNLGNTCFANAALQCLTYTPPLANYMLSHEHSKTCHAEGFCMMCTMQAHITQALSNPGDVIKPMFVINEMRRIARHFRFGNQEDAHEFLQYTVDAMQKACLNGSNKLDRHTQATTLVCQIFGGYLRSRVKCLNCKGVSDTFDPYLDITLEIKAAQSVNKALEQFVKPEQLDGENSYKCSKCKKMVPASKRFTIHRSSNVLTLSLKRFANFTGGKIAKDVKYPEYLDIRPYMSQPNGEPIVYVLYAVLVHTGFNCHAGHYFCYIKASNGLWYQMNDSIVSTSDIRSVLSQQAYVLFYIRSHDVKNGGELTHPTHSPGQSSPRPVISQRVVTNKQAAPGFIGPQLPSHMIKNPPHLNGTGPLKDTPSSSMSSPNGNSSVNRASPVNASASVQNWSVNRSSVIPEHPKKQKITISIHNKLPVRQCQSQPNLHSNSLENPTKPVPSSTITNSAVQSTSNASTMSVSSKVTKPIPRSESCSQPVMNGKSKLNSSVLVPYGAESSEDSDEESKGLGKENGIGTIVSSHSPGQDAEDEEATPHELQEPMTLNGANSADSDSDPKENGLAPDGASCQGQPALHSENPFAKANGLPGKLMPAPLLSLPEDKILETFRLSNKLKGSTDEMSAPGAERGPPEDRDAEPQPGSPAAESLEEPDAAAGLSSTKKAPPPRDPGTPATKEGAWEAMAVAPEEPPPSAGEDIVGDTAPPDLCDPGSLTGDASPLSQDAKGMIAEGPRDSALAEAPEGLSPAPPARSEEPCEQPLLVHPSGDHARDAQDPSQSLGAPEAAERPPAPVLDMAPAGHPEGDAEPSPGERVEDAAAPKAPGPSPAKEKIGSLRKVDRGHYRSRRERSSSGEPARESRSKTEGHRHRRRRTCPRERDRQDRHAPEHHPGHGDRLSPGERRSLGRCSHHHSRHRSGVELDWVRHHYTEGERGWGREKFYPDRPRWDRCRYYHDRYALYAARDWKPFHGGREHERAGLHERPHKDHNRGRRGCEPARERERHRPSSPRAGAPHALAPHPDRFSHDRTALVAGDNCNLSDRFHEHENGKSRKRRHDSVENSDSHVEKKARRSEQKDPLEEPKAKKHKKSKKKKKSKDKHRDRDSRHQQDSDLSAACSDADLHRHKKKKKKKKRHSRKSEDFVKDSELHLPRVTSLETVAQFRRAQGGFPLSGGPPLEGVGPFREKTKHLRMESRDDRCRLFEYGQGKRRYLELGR
Method in brief: (§1)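 HEK293T lysate, 495 µg per sample in Tris/CHAPS/IGEPAL buffer with protease inhibitors, was treated in triplicate with fragment at 200 µM or vehicle for 3 h and then with Biotin-Ahx-Ub-VS at 0.5 µM final for 1 h. Labelled DUBs were NeutrAvidin-enriched, digested with LysC and trypsin, and run by diaPASEF LC-MS/MS. Spectronaut label-free quantities were global-median-normalised, and values are average log2 fragment/vehicle ratios by unpaired t-test on proteins with ≥2 unique peptides.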

[2] = target: USP46 (UniProt P62068)
USP46, sequence (P62068 whole entry): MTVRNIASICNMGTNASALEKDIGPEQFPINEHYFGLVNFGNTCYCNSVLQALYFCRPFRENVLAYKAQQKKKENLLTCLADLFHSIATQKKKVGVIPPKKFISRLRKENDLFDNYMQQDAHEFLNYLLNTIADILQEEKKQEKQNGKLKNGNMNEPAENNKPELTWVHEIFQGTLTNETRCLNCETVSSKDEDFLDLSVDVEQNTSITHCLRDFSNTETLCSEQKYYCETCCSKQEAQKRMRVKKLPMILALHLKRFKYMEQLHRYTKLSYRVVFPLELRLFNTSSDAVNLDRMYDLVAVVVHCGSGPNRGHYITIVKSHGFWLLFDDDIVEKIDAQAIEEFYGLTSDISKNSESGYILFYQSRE
Method in brief: as §1

[3] = target: T2, USP47 (UniProt Q96K76)
T2 sequence (whole entry): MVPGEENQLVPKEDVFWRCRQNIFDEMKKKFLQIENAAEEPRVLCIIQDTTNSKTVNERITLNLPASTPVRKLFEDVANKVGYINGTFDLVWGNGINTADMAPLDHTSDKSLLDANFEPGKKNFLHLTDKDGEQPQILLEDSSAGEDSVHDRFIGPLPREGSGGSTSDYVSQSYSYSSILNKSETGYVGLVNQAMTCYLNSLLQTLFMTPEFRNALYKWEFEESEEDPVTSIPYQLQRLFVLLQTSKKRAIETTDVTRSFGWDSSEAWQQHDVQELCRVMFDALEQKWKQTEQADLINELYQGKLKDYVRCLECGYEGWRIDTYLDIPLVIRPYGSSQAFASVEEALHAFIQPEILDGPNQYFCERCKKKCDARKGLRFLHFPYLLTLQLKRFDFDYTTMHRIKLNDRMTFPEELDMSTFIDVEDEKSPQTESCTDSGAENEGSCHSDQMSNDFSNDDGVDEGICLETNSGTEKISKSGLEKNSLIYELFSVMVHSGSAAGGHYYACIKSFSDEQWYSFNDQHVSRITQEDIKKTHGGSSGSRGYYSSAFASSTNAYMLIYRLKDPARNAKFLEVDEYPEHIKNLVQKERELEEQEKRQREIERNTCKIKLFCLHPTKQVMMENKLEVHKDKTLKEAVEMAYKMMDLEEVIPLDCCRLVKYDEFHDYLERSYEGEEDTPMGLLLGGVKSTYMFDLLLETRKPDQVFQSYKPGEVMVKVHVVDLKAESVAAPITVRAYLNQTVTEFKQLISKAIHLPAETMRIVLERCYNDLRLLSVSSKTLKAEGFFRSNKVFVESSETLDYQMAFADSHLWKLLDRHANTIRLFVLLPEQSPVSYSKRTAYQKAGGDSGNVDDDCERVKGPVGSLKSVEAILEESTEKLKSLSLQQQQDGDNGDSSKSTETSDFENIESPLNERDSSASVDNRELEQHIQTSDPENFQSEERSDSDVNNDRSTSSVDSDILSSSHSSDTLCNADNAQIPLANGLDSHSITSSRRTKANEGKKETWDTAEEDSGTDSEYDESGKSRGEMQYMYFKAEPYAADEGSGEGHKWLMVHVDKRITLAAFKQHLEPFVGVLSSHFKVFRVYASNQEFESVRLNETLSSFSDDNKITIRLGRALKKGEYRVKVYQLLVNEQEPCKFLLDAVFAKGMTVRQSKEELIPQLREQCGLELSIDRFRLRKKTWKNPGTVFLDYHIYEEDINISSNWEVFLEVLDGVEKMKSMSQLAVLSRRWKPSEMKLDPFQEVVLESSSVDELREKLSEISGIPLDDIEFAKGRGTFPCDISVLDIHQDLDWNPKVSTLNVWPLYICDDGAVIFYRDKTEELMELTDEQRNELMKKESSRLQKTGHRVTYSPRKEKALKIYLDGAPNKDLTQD
Method in brief: as §1

[4] = target: T3, USP48 (UniProt Q86UV5)
T3 sequence (whole entry): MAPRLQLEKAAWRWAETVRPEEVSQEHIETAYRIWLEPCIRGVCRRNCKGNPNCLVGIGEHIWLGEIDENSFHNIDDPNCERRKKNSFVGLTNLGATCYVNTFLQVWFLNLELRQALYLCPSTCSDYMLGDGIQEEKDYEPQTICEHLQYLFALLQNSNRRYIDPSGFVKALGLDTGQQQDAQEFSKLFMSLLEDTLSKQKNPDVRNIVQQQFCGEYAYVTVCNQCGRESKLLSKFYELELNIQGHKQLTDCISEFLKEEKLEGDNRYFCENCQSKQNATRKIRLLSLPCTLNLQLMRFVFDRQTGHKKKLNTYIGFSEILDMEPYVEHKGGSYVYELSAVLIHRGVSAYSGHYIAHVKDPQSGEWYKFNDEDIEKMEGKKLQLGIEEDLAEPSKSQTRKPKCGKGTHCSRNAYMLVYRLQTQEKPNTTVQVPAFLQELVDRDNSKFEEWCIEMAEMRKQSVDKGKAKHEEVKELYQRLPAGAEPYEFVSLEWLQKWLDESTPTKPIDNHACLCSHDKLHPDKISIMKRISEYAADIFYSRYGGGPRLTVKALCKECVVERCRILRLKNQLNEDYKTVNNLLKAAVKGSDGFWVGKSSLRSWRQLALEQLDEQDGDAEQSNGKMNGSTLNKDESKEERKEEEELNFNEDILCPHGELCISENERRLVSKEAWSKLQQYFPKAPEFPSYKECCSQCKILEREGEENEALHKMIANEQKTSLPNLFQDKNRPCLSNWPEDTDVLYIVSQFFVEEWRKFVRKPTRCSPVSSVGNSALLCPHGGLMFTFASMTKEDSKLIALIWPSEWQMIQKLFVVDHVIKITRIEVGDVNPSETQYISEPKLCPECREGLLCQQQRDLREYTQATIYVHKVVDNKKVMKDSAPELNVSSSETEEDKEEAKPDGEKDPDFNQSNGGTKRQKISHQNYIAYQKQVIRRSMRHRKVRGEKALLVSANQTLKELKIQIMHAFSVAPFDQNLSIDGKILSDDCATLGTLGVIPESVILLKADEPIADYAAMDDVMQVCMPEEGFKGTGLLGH
Method in brief: as §1

[5] = target: T4, USP5 (UniProt P45974)
T4 sequence (whole entry): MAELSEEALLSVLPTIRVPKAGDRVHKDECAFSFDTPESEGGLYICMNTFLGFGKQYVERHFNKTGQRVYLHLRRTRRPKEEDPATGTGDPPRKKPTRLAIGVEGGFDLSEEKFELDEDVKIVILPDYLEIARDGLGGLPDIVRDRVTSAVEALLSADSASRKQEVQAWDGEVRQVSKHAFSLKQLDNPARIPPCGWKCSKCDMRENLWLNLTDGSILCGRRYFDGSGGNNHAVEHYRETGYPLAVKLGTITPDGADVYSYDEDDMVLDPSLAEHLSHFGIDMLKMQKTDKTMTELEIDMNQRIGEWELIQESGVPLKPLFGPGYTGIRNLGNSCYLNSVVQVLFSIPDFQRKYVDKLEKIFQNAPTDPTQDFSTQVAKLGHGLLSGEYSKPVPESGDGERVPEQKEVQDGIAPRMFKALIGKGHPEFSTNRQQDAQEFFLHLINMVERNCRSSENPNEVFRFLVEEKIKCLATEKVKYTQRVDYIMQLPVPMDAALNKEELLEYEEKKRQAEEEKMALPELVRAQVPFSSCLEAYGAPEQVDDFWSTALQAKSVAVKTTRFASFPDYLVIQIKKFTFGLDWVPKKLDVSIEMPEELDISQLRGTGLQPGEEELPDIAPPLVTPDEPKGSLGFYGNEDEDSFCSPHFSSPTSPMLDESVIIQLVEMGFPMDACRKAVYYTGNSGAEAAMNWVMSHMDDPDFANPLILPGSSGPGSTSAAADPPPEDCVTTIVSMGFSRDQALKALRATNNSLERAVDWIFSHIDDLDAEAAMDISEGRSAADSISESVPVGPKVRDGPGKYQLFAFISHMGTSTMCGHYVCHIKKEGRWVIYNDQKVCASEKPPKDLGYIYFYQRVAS
Method in brief: as §1

[6] = target: USP54 (UniProt Q70EL1)
Method in brief: as §1

[7] = target: USP7 (UniProt Q93009)
USP7, sequence (Q93009 whole entry, looked up): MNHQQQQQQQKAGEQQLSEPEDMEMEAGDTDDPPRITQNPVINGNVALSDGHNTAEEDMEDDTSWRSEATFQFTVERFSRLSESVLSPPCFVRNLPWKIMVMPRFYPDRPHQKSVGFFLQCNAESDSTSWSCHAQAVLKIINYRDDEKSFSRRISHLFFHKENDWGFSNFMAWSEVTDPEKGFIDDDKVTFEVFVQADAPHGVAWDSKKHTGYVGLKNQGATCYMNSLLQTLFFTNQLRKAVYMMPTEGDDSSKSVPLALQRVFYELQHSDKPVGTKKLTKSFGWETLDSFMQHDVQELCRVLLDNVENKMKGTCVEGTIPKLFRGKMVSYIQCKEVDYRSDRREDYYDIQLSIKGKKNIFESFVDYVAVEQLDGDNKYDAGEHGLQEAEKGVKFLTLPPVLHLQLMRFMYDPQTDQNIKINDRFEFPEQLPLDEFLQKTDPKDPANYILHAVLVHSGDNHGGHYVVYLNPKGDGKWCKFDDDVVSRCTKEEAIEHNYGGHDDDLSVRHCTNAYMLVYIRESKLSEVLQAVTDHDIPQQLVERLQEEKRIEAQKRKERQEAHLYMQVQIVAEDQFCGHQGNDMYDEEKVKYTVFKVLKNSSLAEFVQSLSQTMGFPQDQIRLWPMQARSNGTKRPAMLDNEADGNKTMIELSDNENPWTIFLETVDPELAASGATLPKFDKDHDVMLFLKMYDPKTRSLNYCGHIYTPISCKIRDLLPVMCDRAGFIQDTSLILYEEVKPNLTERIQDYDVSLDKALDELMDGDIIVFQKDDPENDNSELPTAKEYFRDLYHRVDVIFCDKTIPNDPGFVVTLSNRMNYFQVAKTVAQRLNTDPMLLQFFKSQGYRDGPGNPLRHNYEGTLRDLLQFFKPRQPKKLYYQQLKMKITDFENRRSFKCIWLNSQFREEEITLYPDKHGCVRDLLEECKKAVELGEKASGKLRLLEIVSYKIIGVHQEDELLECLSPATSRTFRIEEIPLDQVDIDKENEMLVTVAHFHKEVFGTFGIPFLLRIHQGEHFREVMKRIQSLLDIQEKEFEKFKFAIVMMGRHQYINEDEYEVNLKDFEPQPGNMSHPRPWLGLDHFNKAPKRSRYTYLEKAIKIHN
Method in brief: as §1

[8] = target: T5, USP8 (UniProt P40818)
T5 sequence (whole entry): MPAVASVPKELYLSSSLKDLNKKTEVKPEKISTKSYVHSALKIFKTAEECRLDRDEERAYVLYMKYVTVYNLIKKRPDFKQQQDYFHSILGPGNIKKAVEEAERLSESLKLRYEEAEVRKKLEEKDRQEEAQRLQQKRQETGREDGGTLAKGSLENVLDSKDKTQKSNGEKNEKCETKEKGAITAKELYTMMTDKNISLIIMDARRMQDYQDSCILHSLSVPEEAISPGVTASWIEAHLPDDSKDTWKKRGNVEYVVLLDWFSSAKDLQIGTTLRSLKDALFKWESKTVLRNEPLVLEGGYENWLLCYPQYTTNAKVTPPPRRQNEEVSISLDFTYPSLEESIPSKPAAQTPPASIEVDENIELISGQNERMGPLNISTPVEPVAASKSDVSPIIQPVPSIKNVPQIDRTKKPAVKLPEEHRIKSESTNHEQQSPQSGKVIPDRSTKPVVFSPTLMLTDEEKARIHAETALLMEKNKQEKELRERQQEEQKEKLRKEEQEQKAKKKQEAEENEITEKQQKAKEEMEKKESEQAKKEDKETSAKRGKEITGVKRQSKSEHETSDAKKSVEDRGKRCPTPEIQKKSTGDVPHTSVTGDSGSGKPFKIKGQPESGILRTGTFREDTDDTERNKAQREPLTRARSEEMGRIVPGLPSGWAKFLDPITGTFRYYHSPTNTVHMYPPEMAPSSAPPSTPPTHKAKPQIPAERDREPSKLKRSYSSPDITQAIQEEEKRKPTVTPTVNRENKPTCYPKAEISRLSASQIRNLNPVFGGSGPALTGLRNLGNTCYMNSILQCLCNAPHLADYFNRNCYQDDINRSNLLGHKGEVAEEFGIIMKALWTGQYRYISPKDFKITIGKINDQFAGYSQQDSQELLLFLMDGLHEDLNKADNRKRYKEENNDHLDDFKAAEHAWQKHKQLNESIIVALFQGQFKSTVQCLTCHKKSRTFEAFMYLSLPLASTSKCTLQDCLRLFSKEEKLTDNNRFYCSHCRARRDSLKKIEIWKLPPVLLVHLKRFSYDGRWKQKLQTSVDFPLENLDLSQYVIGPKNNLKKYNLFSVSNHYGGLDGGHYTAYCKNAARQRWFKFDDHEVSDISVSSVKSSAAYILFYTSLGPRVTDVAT
Method in brief: as §1

[9] = target: USP9X (UniProt Q93008)
USP9X, sequence (Q93008 whole entry): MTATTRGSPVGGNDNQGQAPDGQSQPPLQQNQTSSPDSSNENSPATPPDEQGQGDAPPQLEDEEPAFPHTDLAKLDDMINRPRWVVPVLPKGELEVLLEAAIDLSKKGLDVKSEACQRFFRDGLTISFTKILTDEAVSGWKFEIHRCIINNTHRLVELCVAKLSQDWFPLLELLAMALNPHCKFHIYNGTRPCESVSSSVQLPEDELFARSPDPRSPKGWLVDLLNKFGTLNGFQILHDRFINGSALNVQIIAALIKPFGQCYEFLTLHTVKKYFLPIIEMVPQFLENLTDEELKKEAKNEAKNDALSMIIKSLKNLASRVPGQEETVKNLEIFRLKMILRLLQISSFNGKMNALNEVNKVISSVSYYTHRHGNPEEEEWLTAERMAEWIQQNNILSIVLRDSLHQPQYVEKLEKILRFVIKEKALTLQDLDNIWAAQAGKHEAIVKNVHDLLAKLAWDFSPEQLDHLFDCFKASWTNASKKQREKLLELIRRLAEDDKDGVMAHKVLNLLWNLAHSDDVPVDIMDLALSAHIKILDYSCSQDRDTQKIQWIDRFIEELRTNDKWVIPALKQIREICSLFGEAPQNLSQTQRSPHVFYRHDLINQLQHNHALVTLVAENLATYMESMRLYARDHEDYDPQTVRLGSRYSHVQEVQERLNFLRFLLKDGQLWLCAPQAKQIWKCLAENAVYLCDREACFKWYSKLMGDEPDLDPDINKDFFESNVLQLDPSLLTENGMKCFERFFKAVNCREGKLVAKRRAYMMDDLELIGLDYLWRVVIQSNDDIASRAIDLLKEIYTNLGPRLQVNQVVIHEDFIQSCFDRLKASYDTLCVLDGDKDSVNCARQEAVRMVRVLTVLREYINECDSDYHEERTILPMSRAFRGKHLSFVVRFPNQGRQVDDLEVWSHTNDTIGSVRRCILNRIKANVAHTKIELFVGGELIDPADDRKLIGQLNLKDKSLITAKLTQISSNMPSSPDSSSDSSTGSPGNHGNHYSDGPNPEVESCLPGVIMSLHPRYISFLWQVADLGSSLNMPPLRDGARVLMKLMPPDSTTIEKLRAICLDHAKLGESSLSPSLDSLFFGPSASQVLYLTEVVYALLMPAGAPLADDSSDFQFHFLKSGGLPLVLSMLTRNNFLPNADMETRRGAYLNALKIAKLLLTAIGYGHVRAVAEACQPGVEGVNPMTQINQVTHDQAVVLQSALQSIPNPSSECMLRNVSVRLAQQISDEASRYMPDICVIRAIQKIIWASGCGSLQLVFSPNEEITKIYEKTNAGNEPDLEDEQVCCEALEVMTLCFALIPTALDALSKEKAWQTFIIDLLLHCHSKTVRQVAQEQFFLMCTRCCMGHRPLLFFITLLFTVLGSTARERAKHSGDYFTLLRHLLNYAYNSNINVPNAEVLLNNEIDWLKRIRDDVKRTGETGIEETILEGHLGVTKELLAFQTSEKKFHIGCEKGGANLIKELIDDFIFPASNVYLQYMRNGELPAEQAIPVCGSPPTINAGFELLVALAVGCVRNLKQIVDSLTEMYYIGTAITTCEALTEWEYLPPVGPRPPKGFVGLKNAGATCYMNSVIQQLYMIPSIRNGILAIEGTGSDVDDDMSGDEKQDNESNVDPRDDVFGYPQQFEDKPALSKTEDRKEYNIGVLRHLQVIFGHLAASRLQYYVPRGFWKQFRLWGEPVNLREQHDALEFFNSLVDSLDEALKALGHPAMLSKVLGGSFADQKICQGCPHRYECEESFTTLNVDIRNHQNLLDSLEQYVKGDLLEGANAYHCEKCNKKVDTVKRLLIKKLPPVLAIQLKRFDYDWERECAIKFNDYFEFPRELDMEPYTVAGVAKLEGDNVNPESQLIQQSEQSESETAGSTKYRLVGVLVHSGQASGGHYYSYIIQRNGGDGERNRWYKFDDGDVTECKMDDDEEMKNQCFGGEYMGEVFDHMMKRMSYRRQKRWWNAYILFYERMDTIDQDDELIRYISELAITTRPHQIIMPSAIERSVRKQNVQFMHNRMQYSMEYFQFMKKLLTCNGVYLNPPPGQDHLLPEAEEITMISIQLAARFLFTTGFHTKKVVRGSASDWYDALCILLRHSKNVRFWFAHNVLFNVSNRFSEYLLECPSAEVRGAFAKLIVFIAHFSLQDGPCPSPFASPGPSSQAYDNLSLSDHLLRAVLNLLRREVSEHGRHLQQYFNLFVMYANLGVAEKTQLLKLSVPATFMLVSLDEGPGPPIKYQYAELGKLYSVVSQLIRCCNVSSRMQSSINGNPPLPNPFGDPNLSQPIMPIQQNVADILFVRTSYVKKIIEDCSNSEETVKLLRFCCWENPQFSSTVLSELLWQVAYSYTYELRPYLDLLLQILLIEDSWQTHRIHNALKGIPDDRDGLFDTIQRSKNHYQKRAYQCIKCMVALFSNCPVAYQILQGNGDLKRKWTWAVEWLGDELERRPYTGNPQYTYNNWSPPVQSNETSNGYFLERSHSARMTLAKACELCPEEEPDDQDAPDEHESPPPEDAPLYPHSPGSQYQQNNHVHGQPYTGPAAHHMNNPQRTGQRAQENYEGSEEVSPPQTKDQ
Method in brief: as §1

[10] = target: UniProt O00487
UniProt O00487, sequence (O00487 whole entry): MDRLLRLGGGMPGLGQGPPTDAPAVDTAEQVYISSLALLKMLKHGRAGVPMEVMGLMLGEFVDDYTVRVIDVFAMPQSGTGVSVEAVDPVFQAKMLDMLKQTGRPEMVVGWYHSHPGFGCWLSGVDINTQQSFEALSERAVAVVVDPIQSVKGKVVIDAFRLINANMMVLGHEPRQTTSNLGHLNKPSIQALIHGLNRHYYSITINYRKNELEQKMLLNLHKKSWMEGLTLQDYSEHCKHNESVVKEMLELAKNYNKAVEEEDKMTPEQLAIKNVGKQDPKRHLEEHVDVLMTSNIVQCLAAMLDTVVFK
Method in brief: as §1

| Compound | log2 ratio of Biotin-Ahx-Ub-VS probe labelling [1] | log2 ratio of Biotin-Ahx-Ub-VS probe labelling [2] | log2 ratio of Biotin-Ahx-Ub-VS probe labelling [3] | log2 ratio of Biotin-Ahx-Ub-VS probe labelling [4] | log2 ratio of Biotin-Ahx-Ub-VS probe labelling [5] | log2 ratio of Biotin-Ahx-Ub-VS probe labelling [6] | log2 ratio of Biotin-Ahx-Ub-VS probe labelling [7] | log2 ratio of Biotin-Ahx-Ub-VS probe labelling [8] | log2 ratio of Biotin-Ahx-Ub-VS probe labelling [9] | log2 ratio of Biotin-Ahx-Ub-VS probe labelling [10] |
| --- | --- | --- | --- | --- | --- | --- | --- | --- | --- | --- |
| Cl.O=C(CCl)N[C@H]1C[C@@H](n2cccn2)C1 | 0.0882 | -0.00232 | 0.175 | 0.0582 | -0.126 | -0.186 | -0.218 | 0.27 | -0.0582 | 0.0109 |
| O=C(CCl)N1c2ccccc2NC(=O)C12CCCC2 | 0.622 | -0.278 | 0.0188 | -1.04 (active) | 0.581 | -0.355 | -2.11 (active) | 0.279 | -0.316 | 0.0785 |
| O=C(CCl)N(C1CCCC1)C1CCS(=O)(=O)C1 (stereo not given) | 0.228 | -0.0761 | -0.442 | -1.18 (active) | 0.124 | -0.384 | -0.798 | 0.0542 | -0.0338 | -0.119 |
| Cc1cccc(NC(=O)[C@@H]2CCCN2C(=O)CCl)n1 | 0.315 | -0.247 | -0.448 | -0.474 | 0.305 | 0.236 | -0.502 | -0.358 | -0.337 | -0.177 |
